Source: paper PMC5540273 (PLoS ONE, 2017)
Where two headings read alike, the source gives them in different places.

What was measured:
Settings in all cases: n = 1
CDK4 = system: CDK4
CDK5 = system: CDK5
CDK7 = system: CDK7
CDK8 = system: CDK8
CDK9 = system: CDK9
CDKL1 = system: CDKL1
CDKL2 = system: CDKL2
CDKL3 = system: CDKL3
CDKL5 = system: CDKL5
CHEK1 = system: CHEK1
[1] = concentration: 1 μM, replicates: in singlicate
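Further: KINOMEscan kinase panel screen.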

Structure (SMILES) | %Inh (CDK4; [1]) [%] | %Inh (CDK5; [1]) [%] | %Inh (CDK7; [1]) [%] | %Inh (CDK8; [1]) [%] | %Inh (CDK9; [1]) [%] | %Inh (CDKL1; [1]) [%] | %Inh (CDKL2; [1]) [%] | %Inh (CDKL3; [1]) [%] | %Inh (CDKL5; [1]) [%] | %Inh (CHEK1; [1]) [%] | %Inh (CDK4; 1 µM) [%] | %Inh (CDK5; 1 µM) [%] | %Inh (CDK7; 1 µM) [%] | %Inh (CDK8; 1 µM) [%] | %Inh (CDK9; 1 µM) [%] | %Inh (CDKL1; 1 µM) [%] | %Inh (CDKL2; 1 µM) [%] | %Inh (CDKL3; 1 µM) [%] | %Inh (CDKL5; 1 µM) [%] | %Inh (CHEK1; 1 µM) [%]
COc1cc2ncn(-c3cc(OCC4CCCO4)c(C(N)=O)s3)c2cc1OC (stereo not shown) [GSK204607] | 13 | 0 | 4 | 32 | 0 | 11 | 1 | 0 | 0 | 0 | – | – | – | – | – | – | – | – | – | –
COc1ccc(C2=C(Nc3cccc(C(=O)O)c3)C(=O)NC2=O)cc1 [SB-390765] | 51 | 16 | 3 | 0 | 1 | 0 | 37 | 0 | 13 | 0 | – | – | – | – | – | – | – | – | – | –
Cl.O=C(Nc1cccc(-c2nn3ncccc3c2-c2ccnc(Nc3cccnc3)n2)c1)c1c(F)cccc1F [GSK312879] | 0 | 0 | 0 | 0 | 0 | 1 | 19 | 0 | 0 | 12 | – | – | – | – | – | – | – | – | – | –
C[C@@H]1CCCCN1c1cc(-c2ccc3c(N)n[nH]c3c2)nc(N)n1 [GSK2258759] | 21 | 0 | 0 | 20 | 0 | 6 | 6 | 0 | 0 | 0 | – | – | – | – | – | – | – | – | – | –
Cc1ccc(NC(=O)Nc2cccc(C(F)(F)F)c2)cc1 [GSK955403] | – | – | – | – | – | – | – | – | – | – | 0 | 0 | 12 | 0 | 0 | 14 | 0 | 4 | 0 | 5
Cc1ccc(C(=O)Nc2ccc(Nc3ccnc4cc(-c5ccccn5)ccc34)cc2O)cc1.Cl [GW440146] | 32 | 0 | 0 | 23 | 0 | 0 | 18 | 0 | 2 | 0 | – | – | – | – | – | – | – | – | – | –
Cc1ccc(-c2cc(-c3c[nH]nc3-c3ccccn3)ccn2)cc1 [GW684088] | 43 | 0 | 9 | 52 | 5 | 0 | 28 | 0 | 0 | 12 | – | – | – | – | – | – | – | – | – | –
Cn1ccc2ncnc(Oc3ccc(NC(=O)Nc4ccccc4)cc3)c21 | 0 | 0 | 13 | 12 | 9 | 36 | 2 | 0 | 17 | 1 | – | – | – | – | – | – | – | – | – | –
Fc1cc(Cl)ccc1Nc1ccnc2cc(I)ccc12 [GW551191] | 23 | 0 | 0 | 7 | 0 | 0 | 21 | 0 | 3 | 0 | – | – | – | – | – | – | – | – | – | –
Cc1cccc(-c2cc(Nc3ccncc3)c3ccccc3n2)n1 [GSK223675] | 0 | 0 | 0 | 0 | 4 | 0 | 5 | 0 | 1 | 0 | – | – | – | – | – | – | – | – | – | –
Cc1ccc(NC(=O)Nc2cc(C(C)(C)C)nn2-c2ccccc2)cc1 [GSK1014915] | 0 | 8 | 0 | 58 | 14 | 15 | 13 | 0 | 14 | 24 | – | – | – | – | – | – | – | – | – | –
O=c1cc(N2CCOCC2)nc2n(Cc3cccc(Cl)c3Cl)ccn12 [GSK2286295] | 0 | 0 | 0 | 0 | 14 | 0 | 7 | 0 | 2 | 0 | – | – | – | – | – | – | – | – | – | –
COc1ccccc1-c1ccc2c(NC(=O)C3CC3)n[nH]c2n1 [SB-711239] | 33 | 0 | 0 | 44 | 0 | 18 | 23 | 20 | 3 | 11 | – | – | – | – | – | – | – | – | – | –
Clc1cc(Cl)cc(Nc2ccnc(Nc3cc(Cl)cc(Cl)c3)n2)c1 [GSK175726] | 11 | 0 | 5 | 0 | 13 | 11 | 32 | 0 | 0 | 0 | – | – | – | – | – | – | – | – | – | –
CC(C)(C)c1ccc(C(=O)Nc2cn3cc(Cl)ccc3n2)cc1 | 0 | 18 | 0 | 7 | 0 | 19 | 0 | 0 | 0 | 0 | – | – | – | – | – | – | – | – | – | –
COc1cccc(-c2cc(-c3c[nH]nc3-c3ccccn3)ccn2)c1 [GW680338] | 31 | 0 | 0 | 44 | 0 | 0 | 0 | 23 | 0 | 0 | – | – | – | – | – | – | – | – | – | –
